# Screening results as filed in PubChem BioAssay.
# The list is not random: actives were taken first. Their share in the collection is about 1.6%.
# KCNQ2 inh = rat KCNQ2 potassium channel inhibitors, primary screen, cell-based, CHO-K1, FluxOR thallium flux, B-score. Potassium voltage-gated channel subfamily KQT member 2 (Rattus norvegicus), O88943. 20 min; stronger effect = lower value. B-score at 10 µM. actives 1.1% (n = 310,000). AID 2156, 2009;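 active means fluorescence ratio B-score at most minus 3 library SDs, with starting brightness B-score within 2 library SDs, cut at about -5.5 in these data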
# Target sequence (O88943 whole entry, looked up): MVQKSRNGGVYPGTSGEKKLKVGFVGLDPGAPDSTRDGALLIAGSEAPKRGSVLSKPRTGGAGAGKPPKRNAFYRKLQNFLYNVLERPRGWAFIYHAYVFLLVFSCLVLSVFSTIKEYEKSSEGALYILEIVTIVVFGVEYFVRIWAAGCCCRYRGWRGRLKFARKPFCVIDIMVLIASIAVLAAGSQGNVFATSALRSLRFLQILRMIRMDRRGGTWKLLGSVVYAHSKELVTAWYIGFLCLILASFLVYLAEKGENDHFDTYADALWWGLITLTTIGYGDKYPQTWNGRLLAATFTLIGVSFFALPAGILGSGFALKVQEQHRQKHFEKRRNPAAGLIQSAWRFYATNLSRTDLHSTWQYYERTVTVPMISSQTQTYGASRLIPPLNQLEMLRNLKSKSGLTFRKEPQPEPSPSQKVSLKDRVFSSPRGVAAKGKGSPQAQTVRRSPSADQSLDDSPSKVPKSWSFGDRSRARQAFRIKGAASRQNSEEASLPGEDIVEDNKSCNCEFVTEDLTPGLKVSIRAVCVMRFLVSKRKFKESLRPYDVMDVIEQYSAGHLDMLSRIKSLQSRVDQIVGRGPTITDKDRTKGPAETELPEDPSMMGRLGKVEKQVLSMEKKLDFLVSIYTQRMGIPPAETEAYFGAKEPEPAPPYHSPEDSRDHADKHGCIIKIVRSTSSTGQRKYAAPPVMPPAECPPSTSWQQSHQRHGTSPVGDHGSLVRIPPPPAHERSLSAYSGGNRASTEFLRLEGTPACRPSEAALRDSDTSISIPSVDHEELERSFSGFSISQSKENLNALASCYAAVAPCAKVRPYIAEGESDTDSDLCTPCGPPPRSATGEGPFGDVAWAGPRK
# KCNQ2 pot = potentiators of rat KCNQ2 potassium channel; Potassium voltage-gated channel subfamily KQT member 2 (Rattus norvegicus), O88943; CHO-K1 KCNQ2, FluxOR thallium flux fluorescence; stronger effect = higher value; B-score at 10 µM; actives 0.54% (n = 310,000);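 active means fluorescence ratio B-score at least 3 SD of library B-scores, with initial fluorescence B-score within 3 of them, cut at about 5.3 in these data; same plate scores as AID 2156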;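 further: B-score of peak minus minimum over baseline fluorescence ratio after K+ and Tl+ stimulus; positive B-score means potentiation of KCNQ2 with more thallium influx and brighter signal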
# An asterisk follows results filed as active; i = inactive; . = no result given.
SMILES,KCNQ2 inh,KCNQ2 pot
O=C1CC(N2CCc3ccccc32)C(=O)N1c1ccc(F)cc1 (centres undefined),i,.
Cc1cc(C)nc(/N=C(\NC(=O)C(C)(C)C)Nc2ccccc2)n1,i,1.33
O=c1c2ccccc2[nH]c(=S)n1CCC1=CCCCC1,i,8.45*
CCN(c1ccccc1)S(=O)(=O)c1cc2c3c(c1)CCN3C(=O)CC2,i,0.22
N=c1n(Cc2ccccc2)c2ccccc2n1CC(O)c1ccco1 (centres undefined),i,0.66
O=[N+]([O-])c1ccc(S(=O)(=O)N2CCSC2c2ccco2)cc1 (centres undefined),i,.
COC(=O)c1ccccc1NC(=S)N(Cc1ccc2c(c1)OCO2)Cc1cc2cc(OC)ccc2[nH]c1=O,i,.
FC(F)(F)c1ccc(C2NCCc3sccc32)cc1 (centres undefined),i,.
O=C(Oc1c(-c2ccccc2Cl)oc2ccccc2c1=O)c1ccc(Cl)cc1,-6.94*,-6.94
CC(C)(C)N(NC(=O)OCc1ccccc1)C(=O)c1ccccc1Cl,i,7.66*
COc1ccc(C(CNC(=O)COc2ccc(C)c(C)c2)N2CCCCC2)cc1 (centres undefined),i,.
CC1=NN(C(=O)c2csc(C)c2C)C(O)(C(F)(F)F)C1 (centres undefined),i,1.92
O=C(N/N=C/c1ccc(N2CCCCC2)o1)c1ccccc1[N+](=O)[O-],i,.
O=C(Nc1cccnc1Oc1ccc(Cl)cc1)c1cccc2ccccc12,-5.99*,-5.99
Cc1nnc(Sc2cc(NCCO)c([N+](=O)[O-])c3nonc23)s1,-7.52*,-7.52
O=C(Nc1cc(Sc2nc3ccccc3s2)cc([N+](=O)[O-])c1)c1ccccc1F,-6.03*,-6.03
COc1cccc(CNC(=O)c2ccccc2-c2ccccc2)c1,i,0.06
O=C1OC(Nc2cc(Br)cc3cccnc23)c2ccccc21 (centres undefined),i,1.44
c1ccc(CO/N=C(\c2ccc(C3CC3)nc2)C2CC2)cc1,-6.99*,-6.99
O=c1c2ccccc2[nH]c(=S)n1CCc1ccccc1,i,7.18*
O=C(NCCc1ccc(Cl)cc1)c1cc(-c2ccncc2)nc2ccccc12,i,.
Cc1ccc(C(=O)Nc2ccc3c(c2)CCC3)cc1,i,0.92
Cc1ccc(-c2csc3nc[nH]c(=S)c23)cc1,i,13.6*
O=c1c2ccccc2nc(SCc2ccccc2Cl)n1Cc1ccccc1,i,.
CC1Cc2ccccc2N1C(=O)CCn1c(=O)sc2ccccc21 (centres undefined),-6.04*,-6.04
SMILES,KCNQ2 inh,KCNQ2 pot
O=C(CSC1=NS(=O)(=O)c2cc(F)ccc2N1)Nc1cccc(F)c1,i,.
Cc1cc(C)nc(SC2c3cccc4cccc(c34)C2NS(=O)(=O)c2ccccc2)n1 (centres undefined),-5.74*,-5.74
CCc1cc2cc(C(=O)N3CCN(Cc4ccccc4)CC3)sc2s1,-5.76*,-5.76
CN(CC(=O)Nc1ccccc1C(F)(F)F)Cc1c(O)ccc2ccccc12,i,.
C=CCn1c(SCc2cc(=O)n3ccsc3n2)nc2sc(C)c(C)c2c1=O,-9.03*,-9.03
CC1CCc2c(nc3ncnn3c2NCCc2ccccc2F)C1 (centres undefined),i,.
Cc1ccc(CN(Cc2ccccn2)C(=O)Nc2ccc(C)c(C)c2)cc1,-6.85*,-6.85
O=C(Nc1ccc(Br)cc1)/C(=C/c1cccc([N+](=O)[O-])c1)NC(=O)C1CCCCC1,-7.65*,-7.65
CCOC(=O)CSc1nc2ccccc2c(=O)n1CC1CCCC1,-6.12*,-6.12
CC(=O)n1cc([C@H]2C=C(C(=O)N3CCN(Cc4ccc5c(c4)OCO5)CC3)O[C@@H](OCCCCO)C2)c2ccccc21,i,.
O=C(c1c[nH]c(C(=O)C(Cl)(Cl)Cl)c1)c1ccc(F)cc1F,i,.
COc1cc(C(=O)OCC(=O)Nc2cccc(S(=O)(=O)N3CCOCC3)c2)ccc1OCC(C)C,i,1.83
Cc1nc(N)c2c(Cc3cccc4ccccc34)nn(C(C)(C)C)c2n1,i,0.38
O=C(c1ccco1)N1CCN(S(=O)(=O)c2cccc([N+](=O)[O-])c2)CC1,i,0.34
O=c1cc(CN2CCN(S(=O)(=O)c3ccccc3[N+](=O)[O-])CC2)nc2sccn12,i,1.27
CC(C)c1cc(CNC(=O)CC2C(=O)NCCN2CC2CCCCC2)on1 (centres undefined),i,.
COc1ccc(/C(C#N)=C/c2c(-c3ccc(Cl)cc3)nc3c(C)cccn23)cc1,i,.
O=c1[nH]c2cc3c(cc2cc1CN(Cc1ccco1)C(=S)NCCCN1CCOCC1)OCCO3,i,0.86
Cc1nnc(SCc2ccc(F)cc2)n1NC/C=C/c1ccccc1,i,.
